This note sets out measurements from ChEMBL document CHEMBL3433997, “St. Jude Leishmania screening dataset” (2016).

Format in all cases: functional
The target of assay [1] is Solute carrier family 2, facilitated glucose transporter member 1 (Homo sapiens) (UniProt P11166). The experiment in a line: ST_JUDE_LEISH: Cytotoxicity at 2uM final concentration against transgenic Leishmania Mexicana promastigotes LmGLUT1 that are glucose transport deficient and complemented with the human glucose transporter GLUT1. Activity is measured by DNA content using SYBR green in vitro.

In assay [2] the target is Hexose transporter 1 (Plasmodium falciparum) (UniProt O97467). The experiment in a line: ST_JUDE_LEISH: Cytotoxicity at 2uM final concentration against transgenic Leishmania Mexicana promastigotes LmPfHT that are glucose transport deficient and complemented with the Plasmodium falciparum hexose transporter. Activity is measured by DNA content using SYBR green in vitro.

Assay [3] addresses Glucose transporter (Leishmania mexicana) (UniProt O61059). The assay is described as follows: ST_JUDE_LEISH: Cytotoxicity at 2uM final concentration against transgenic Leishmania Mexicana promastigotes LmGT2 that are glucose transport deficient and complemented with the L. Mexicana glucose transporter 2. Activity is measured by DNA content using SYBR green in vitro.

Solute carrier family 2, facilitated glucose transporter member 1 (Homo sapiens), sequence (P11166 whole entry): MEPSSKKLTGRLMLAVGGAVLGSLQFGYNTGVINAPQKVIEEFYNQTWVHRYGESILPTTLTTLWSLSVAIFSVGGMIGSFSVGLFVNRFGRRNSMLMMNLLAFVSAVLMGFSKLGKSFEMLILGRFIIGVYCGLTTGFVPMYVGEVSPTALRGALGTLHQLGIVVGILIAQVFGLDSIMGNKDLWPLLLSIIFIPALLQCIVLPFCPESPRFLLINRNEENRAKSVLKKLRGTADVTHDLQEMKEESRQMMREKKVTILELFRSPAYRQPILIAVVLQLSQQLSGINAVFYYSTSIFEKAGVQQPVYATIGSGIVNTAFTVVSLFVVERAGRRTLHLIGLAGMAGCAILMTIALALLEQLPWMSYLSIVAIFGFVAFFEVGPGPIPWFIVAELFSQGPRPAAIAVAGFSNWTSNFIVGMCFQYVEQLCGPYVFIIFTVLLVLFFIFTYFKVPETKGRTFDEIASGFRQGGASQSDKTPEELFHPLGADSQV

Consider `COc1ccc(-c2cccc(NC(=O)c3ccc(F)cc3)c2)cc1CNC(C)C`, for which the values for the inhibition in assay [1], in assay [2] and in assay [3] were 1.85%, 3.31% and 3.19%, respectively.
Regarding `COc1cc2nc(N(C)C)nc(Nc3ccc4c(cnn4Cc4ccccc4)c3)c2cc1OC`, the inhibition in assay [1] is -0.58%; in assay [2], -0.17%; in assay [3] it was 2.85%.
Take `CCCCCCN1CCN(Cc2cccc(NC(=O)c3cccc(OCC)c3)c2)CC1`: the inhibition came out at 13.6% in assay [1], 13.5% in assay [2] and 13.1% in assay [3].
Turning to `COc1cccc(CN2CCCN(Cc3cccc(NC(=O)c4ccc(Cl)c(Cl)c4)c3)CC2)c1`, the figures for the inhibition in assay [1], in assay [2] and in assay [3] were 4.43%, -0.94% and 2.19%, respectively.
For the compound `COc1ccc(-c2ccc(CNC3Cc4ccccc4C3)cc2)cc1S(=O)(=O)NCCN1CCCC1`, the figures for the inhibition in assay [1], in assay [2] and in assay [3] were 1.48%, 3.39% and -0.28%, respectively.
On to `COc1ccc(N2CCN(CCCCNC(=O)c3ccc(/C=C/c4ccc(Cl)c(Cl)c4)cc3)CC2)c(OC)c1`, for which the values for the inhibition in assay [1], in assay [2] and in assay [3] were -0.28%, 1.71% and 2.02%, respectively.
Consider `CN(c1ccc(NC(=O)Nc2cc(C(F)(F)F)ccc2F)cc1)c1ccnc(NCCN2CCCC2)n1`, for which the inhibition turned out to be 5.11% in assay [1], 4.8% in assay [2] and 4.41% in assay [3].
With `CCc1nc2c(N)nc(N)nc2nc1-c1ccc(OC)cc1`, the inhibition in assay [1] came out at 0.85%; in assay [2], 0.84%; in assay [3], 1.23%.
Regarding `CCOC(=O)c1nc(-c2ccc(Cl)cc2)[nH]c1NC(=S)NCCCN1CCOCC1`, the results for the inhibition in assay [1], in assay [2] and in assay [3] were -0.48%, 1.52% and -2.41%, respectively.
Consider `O=S(=O)(c1ccc(OCc2ccc(Cl)cc2)cc1)c1cc2c(c(-c3ccc(F)cc3)c1)CCN(CC1CC1)CC2`, for which the inhibition in assay [1] is 2.2%; in assay [2], 0.41%; in assay [3] it was -0.48%.
For `COc1cc2nc(N3CCC(CNC(=O)c4ccc(NC(=O)c5ccc(Cl)cc5)cc4)CC3)nc(N)c2cc1OC`, in that order: 0.04%, 0.98% and 0.86%.
As for `COc1cc(O)c2c(=O)c(OC)c(-c3cccc(Cl)c3OCC(=O)O)oc2c1OC`, the inhibition in assay [1] was -2.29%; in assay [2], -1.48%; in assay [3] it was -0.46%.
`Cc1cc(N)nc2ccc(-c3cccc(CN)c3)cc12`: the results for the inhibition in assay [1], in assay [2] and in assay [3] were 0.78%, 0.76% and -2.14%, respectively.
For `COc1ccc(NC(=O)/C=C/c2ccccc2Cl)cc1OCCN1CCC(NCc2cccnc2)CC1`, the inhibition in assay [1] worked out at 3.65%; in assay [2], 2.5%; in assay [3], 1.91%.
As for `CCN(CC)CCNc1nccc(N(C)c2ccc(NC(=O)Nc3cc(C(F)(F)F)ccc3F)cc2)n1`, the results for the inhibition in assay [1], in assay [2] and in assay [3] were 5.98%, 2.93% and 0.26%, respectively.
Turning to `Fc1ccc2[nH]c(-c3ccc(-c4cccc(CN5CCN(c6ccncc6)CC5)c4)cc3)nc2c1`, the inhibition in assay [1] worked out at 2.37%; in assay [2] it was 1.42%; in assay [3] it was 4.07%.
Take `O=C(Nc1cccc(CN2CCN(C(=O)c3cccc(F)c3)CC2)c1)c1ccco1`: the inhibition in assay [1] was determined as 2.27%; in assay [2], 2.31%; in assay [3] it was 0.61%.
As to `Cc1cc(N[C@@H](Cc2ccccc2)C(=O)NCc2cccc(F)c2)nc(NCCc2cccs2)n1`, the results for the inhibition in assay [1], in assay [2] and in assay [3] were 2.6%, 2.99% and 2.23%, respectively.
Taken in the same sequence, the figures for `CCN(CCCN1CCCCC1)c1cc(C)nc(Nc2ccc(C)cc2Br)n1` were 4.17%, 4.38% and 4.15%.
For `Cc1cc(NCCCCCCCCNc2cc(C)nc3ccccc23)c2ccccc2n1`, in that order: -0.97%, 1.84% and 0.69%.
For the compound `CN1CCC(COc2ccc(CN3CCC(NC(=O)c4cccc(Cl)c4)CC3)cc2)CC1`, the inhibition is 2.48% in assay [1], 3.13% in assay [2] and 0.42% in assay [3].
Turning to `CC(C)(C)c1ccc(CN2CCC(NC(=O)c3ccc(-c4cccc(Cl)c4)s3)CC2)cc1`, the inhibition in assay [1] was determined as 11.2%; in assay [2], 8.67%; in assay [3] it was 7.09%.
For `CC1CN(c2cnn(Cc3cccc(NC(=O)Nc4ccc(F)cc4[N+](=O)[O-])c3)c(=O)c2Cl)CC(C)N1` (centres undefined), in that order: -2.05%, 1.66% and -0.22%.
Taken in the same sequence, the figures for `Cc1c(C(=O)N2CCc3cc4nccc(N5CCN6CCC[C@H]6C5)c4cc32)cnn1-c1ccc(C#N)cc1` were 3.57%, 3.55% and 2.9%.
Regarding `CN1CCN(CCCN(Cc2cccc(-c3ccc(CNCc4ccc5c(c4)OCO5)cc3)c2)C(=O)CCC2CCCC2)CC1`, the inhibition turned out to be 51.2% in assay [1], 45.7% in assay [2] and 34.4% in assay [3].
For `CCCCCC(C)C(C)c1cc(O)c2c(c1)OC(C)(C)CC2(O)c1ccnn1C` (centres undefined), in that order: 3.29%, 3.23% and 3.24%.
`CC(C)Cc1c(O)nc(SCCN2CCOCC2)[nH]c1=O`: the inhibition is -0.96% in assay [1], 1.54% in assay [2] and -0.43% in assay [3].
As to `O=C(Nc1ccccc1O)c1ccc(Oc2cccc(C(=O)Nc3ccccc3O)c2)cc1`, the inhibition in assay [1] worked out at 3.99%; in assay [2], 4.01%; in assay [3] it was 1.13%.
Take `c1ccc2[nH]c(-c3ccc(-c4ccc(CN5CCCCC5)cc4)s3)nc2c1`: the inhibition is 0.97% in assay [1], 0.62% in assay [2] and -0.34% in assay [3].
For `Cc1ccc(-c2nnc3c4ccccc4c(C)nn23)cc1S(=O)(=O)N1CCN(CCO)CC1`, in that order: 0.38%, 0.96% and -0.93%.
As for `Cc1cc(NC(=O)CCN2CCN(c3cccc(Cl)c3Cl)CC2)ccc1N1CCN(C(C)C)CC1`, the inhibition in assay [1] was -0.22%; in assay [2] it was -0.39%; in assay [3], -2.11%.
For `O=C(N1CCN(c2cccc(C(F)(F)F)c2)CC1)C(Cl)(Cl)Cl`, in that order: 0.96%, 5.03% and 1.47%.
On to `COCn1ncc2cc(-c3cccc(NC(=O)c4csc(NC(C)=O)n4)c3)ccc21`, for which the results for the inhibition in assay [1], in assay [2] and in assay [3] were 3.31%, 1.44% and 2.05%, respectively.

As a reminder, the inhibition is the drop in the measured response relative to a control, in per cent.
